Pf Dd2 inh: Plasmodium falciparum Dd2 growth inhibition. P. falciparum Dd2 growth, SYBR Green, 72 h. actives 4.3% (n = 120,000). Potency, µM (highest dose often 28.9 µM), without a hit: at the highest dose activity, negative = inhibition, actives largely listed as inhibitors; active means well fitted inhibition curve with a large enough effect;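 further: plate controls were DMSO vehicle for no effect and reference drug for full effect; nearly all actives have a fitted effect of over 65% in size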
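Readout: SYBR Green fluorescence, 485 nm excitation, 535 nm emission, after ~16 h lysis at 37C. Before that, Dd2-infected red cells (2.5% hematocrit) grew 72 h with compound, 29 uM top final concentration.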
Starred values were filed as active, the others as inactive; [ ] = dose if it differs, or a comment. Only a selection was taken, and hits are over-represented in it overall. Potency means the concentration at half of the fitted maximal effect.

`O=C1c2c(nc(COc3ccc(F)cc3)n2Cc2ccccc2)NCCN1CCOc1ccccc1` gave Pf Dd2 inh 5.6µM*.
`COc1cccc(NC(=O)[C@@H]2C[C@@H](c3ccc(F)cc3)N(CCOc3ccccc3)C2)c1` gave Pf Dd2 inh -10%[44.1 µM].
For CS(=O)(=O)c1ccc(CN2CC[C@H](c3nc4ncccc4[nH]3)C2)cc1 the results were Pf Dd2 inh -23%[44.1 µM].
CCNC(=O)N1CCCN(S(C)(=O)=O)C(c2ccccc2)CC(=O)NCC1 (stereo not given) was read as Pf Dd2 inh 5%.
For C[C@@H](NC(=O)C1=C[C@@H](NC(=O)Cc2cccs2)[C@@H](O)[C@H](O)C1)C(N)=O the results were Pf Dd2 inh 10%[44.1 µM].
`O=S(=O)(c1cccc(C(F)(F)F)c1)N1CCC(n2cnnc2C2CC2)CC1` gave Pf Dd2 inh 12%.
Cc1ccc(N2C(=O)N[C@@H]3CCN(C(=O)c4ccc(C(C)(C)C)cc4)[C@@H]3C2=O)cc1 was read as Pf Dd2 inh 0%[44.1 µM].
`Cc1nn2c(c1-c1ccccc1[S+](C)(=O)[O-])N(Cc1ccccc1F)CCC2` gave Pf Dd2 inh inactive.
For Cc1cc(C(=O)N2CC[C@H](NS(=O)(=O)c3cn(C)cn3)C[C@H]2C(=O)N[C@H](Cc2c[nH]c3ccccc23)C(N)=O)n(C)n1 the results were Pf Dd2 inh inactive.
For O=C(NCc1ccco1)C1CC(=O)N(c2n[nH]c3ccccc23)C1 (stereo not given) the results were Pf Dd2 inh -3%.
For COc1cccc(CN2CC(Oc3ccccc3C(=O)NC3CC3)C2)n1 the results were Pf Dd2 inh 4µM*.
Screening CCN(CC)CCOC(=O)c1ccc(NC(=O)c2cc3c(=O)n(CC)c4ccccc4c3s2)cc1 returned Pf Dd2 inh 0.79µM*.
Screening CCn1c(-c2ccc(S(=O)(=O)N3CCOCC3)cc2)csc1=Nc1ccc(C)c(Cl)c1 returned Pf Dd2 inh -20%.
COc1ccc(NC(=O)C2CC(=O)N(c3n[nH]c4cccc(F)c34)C2)cc1Cl (stereo not given) was read as Pf Dd2 inh -1%.
For CCn1nc(CC(C)C)cc1C(=O)N1CCN(c2nc(C)cc(C)n2)CC1 the results were Pf Dd2 inh -8%.
COc1ccc(-c2ccc3c(c2)C(=O)N2CCN(C(=O)COc4ccccc4)C[C@@H]2C(=O)N3)cc1 was read as Pf Dd2 inh inactive.
For CCNC(=O)CC1=CSC2=NC(C)=C(C(=O)Nc3ccccc3)C(c3ccc(F)cc3)N12 (stereo not given) the results were Pf Dd2 inh inactive.
Screening COc1ccc(-n2ncc(C(=O)Nc3ccc4c(c3)OCO4)c2C2CCN(C(=O)OC(C)(C)C)CC2)cc1 returned Pf Dd2 inh 6.3µM*.
For O=[S+]([O-])(NC1CCN(c2nc3ncccc3o2)CC1)c1cccs1 the results were Pf Dd2 inh -15%.
`CNC(=O)c1c(NC(=O)c2ccc(S(=O)(=O)N3CCC(C)CC3)cc2)sc2c1CCC2` gave Pf Dd2 inh 0%.
O=S(=O)(c1ccccc1)c1nnn2c1nc(N1CCOCC1)c1ccccc12 was read as Pf Dd2 inh 5%.
`c1ccc(-c2ncn(CC3CCCO3)c2-c2cccc3cnccc23)cc1` (stereo not given) gave Pf Dd2 inh -12%.
Screening CN(C)Cc1cc(C[C@@H]2C[C@H](NC(=O)CC(C)(C)C)C2(C)C)no1 returned Pf Dd2 inh 14µM*.
`O=C(NCc1ccc2c(c1)OCO2)c1ccc2c(c1)N(Cc1cccc(Cl)c1)C(=O)c1ccccc1S2` gave Pf Dd2 inh 10µM*.
For COc1ccc(C2c3c(-c4ccc(F)cc4)n[nH]c3C(=O)N2c2ccccc2)cc1OC (stereo not given) the results were Pf Dd2 inh -4%.
CC(C)C[C@@H]1N[C@H](C(=O)NCCOc2ccccc2)Cc2c[nH]c3cccc1c23 was read as Pf Dd2 inh 13µM*.
Screening O=S1(=O)NCC2(CCCN(Cc3cccnc3)C2)Oc2ncccc21 (stereo not given) returned Pf Dd2 inh 6%.
O=C(N1CCC2(CC1)CC(Cc1nc(-c3cccnc3)no1)CCO2)C1(c2ccccc2)CC1 (stereo not given) was read as Pf Dd2 inh 7.9µM*.
Screening CCOCCCNC(=O)c1cc2c(-c3ccc(OC)c(OC)c3)nn(C)c2s1 returned Pf Dd2 inh inactive.
For CN1C(=O)c2ccccc2Sc2ccc(NC(=O)N3CCN(c4ccccc4F)CC3)cc21 the results were Pf Dd2 inh 13µM*.
`O=C(C1CCCC1)N1Cc2ccccc2CC2(CCN(CC3CCOCC3)C2)C1` (stereo not given) gave Pf Dd2 inh 7.1µM*.
Screening COC1CCC12CCN(C(=O)c1cccc(C#N)c1)CC2 (stereo not given) returned Pf Dd2 inh 15%.
`COc1ccc(-c2noc(CC3CCN(C(=O)c4ccc5c(c4)OCO5)CC3)n2)cc1` gave Pf Dd2 inh 11µM*.
Cc1cc(F)ccc1NC(=O)CN1C(=O)NC2(CCC(C(C)(C)C)CC2)C1=O (stereo not given) was read as Pf Dd2 inh -22%.
Screening Cc1ccc(CN2CCc3c(cc(C(=O)O)n3C)C2)cc1 returned Pf Dd2 inh inactive.
Screening CCOc1cccc(CC(=O)NCc2ccc3c(c2)CCN3C(=O)c2cccc(C)c2)c1OCC returned Pf Dd2 inh -14%.
COc1ccc(CC(=O)NCC(c2cccs2)S(=O)(=O)c2ccc(F)c(C)c2)cc1 (stereo not given) was read as Pf Dd2 inh inactive.
For COc1cc2c(cc1OC)C(CNC(=O)c1ccccc1)N(C(=O)Nc1ccccc1F)CC2 (stereo not given) the results were Pf Dd2 inh inactive.
For NC(=O)c1ccc(OC2CCN(Cc3ccccn3)C2)nc1 (stereo not given) the results were Pf Dd2 inh inactive.
For COc1ccc(-c2noc(CC3CCN(C(=O)CCCc4ccccc4)CC3)n2)cc1 the results were Pf Dd2 inh -26%.
Screening CCc1cccc(NC(=O)C2Cn3cccc3C(=O)N2)c1 (stereo not given) returned Pf Dd2 inh inactive.
CC1=NS(=O)(=O)N(C)C=C1C(=O)OCc1nc(Cc2ccc(C)cc2)no1 was read as Pf Dd2 inh -10%.
Screening COc1ccc(C(=O)Nc2ccc(-c3noc([C@@H]4CCCN4Cc4ccco4)n3)cn2)cc1 returned Pf Dd2 inh -1%.
`COc1ccc2[nH]c(C(=O)N3CCC4(CC3)c3nc[nH]c3CCN4C)cc2c1` gave Pf Dd2 inh -14%.
`O=C(Cc1ccccc1Cl)N1CCC(Cc2nc(-c3ccc(F)cc3)no2)CC1` gave Pf Dd2 inh 23%.
For CCc1cccc(NC(=O)Cn2c(N(C)Cc3ccccc3)nc(C)cc2=O)c1 the results were Pf Dd2 inh inactive.
For Cc1ccccc1[S+](=O)([O-])N1CCC2OCCN(Cc3ccccc3F)C(=O)C2C1 (stereo not given) the results were Pf Dd2 inh inactive.
`c1ccc(CN2CCNc3cc(-c4ccncc4)ncc3C2)cc1` gave Pf Dd2 inh -26%[44.1 µM].
Screening COc1ccc(NC(=O)Cn2nc(C(F)(F)F)c3c2CCCC3)cc1OC returned Pf Dd2 inh -7%.
`COCCOc1cc(C)c2c(c1C)C[C@H]([C@H](C)C(=O)NC1CCCC1)CC2` gave Pf Dd2 inh inactive.
Screening CN(C)Cc1ccc(C(=O)N[C@@H]2COCC[C@@H]2OCC(=O)O)o1 returned Pf Dd2 inh -7%.
`CNC(=O)CCn1ncc2cc(OC3CCc4cccc(-c5ccnc(C)c5)c43)ccc21` (stereo not given) gave Pf Dd2 inh 0%[44.1 µM].

Screening results as filed in PubChem.
